Laboratory results taken from PubChem BioAssay (NCI).
This is part of a sample that, as a whole, favours compounds with a hit. Of some 83,000 tested, about 20% had one in any assay.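 Results are percent growth after 48 hours of single-concentration exposure. 100 means growth as in untreated cells, lower positive values show inhibition; negative values down to -100 show cell death.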 A number with no mark means an inactive call. The source made the active and inactive calls. How the source made its calls: active means growth percent below 10; inactive means the rest.

Experiments:
Test in all cases: NCI-60 one-dose screen, 48 h (100 = growth as untreated, 0 = no growth, -100 = all killed)
Conditions in all cases: 10 µM unless noted
[1] = tested on: SK-MEL-2 melanoma
[2] = tested on: EKVX NSCLC
[3] = tested on: SN12C renal
[4] = tested on: UO-31 renal
[5] = tested on: TK-10 renal
[6] = tested on: CAKI-1 renal
[7] = tested on: A498 renal
[8] = tested on: CCRF-CEM leukemia
[9] = tested on: MOLT-4 leukemia

SMILES | growth [1] | growth [2] | growth [3] | growth [4] | growth [5] | growth [6] | growth [7] | growth [8] | growth [9]
CCC(=C(c1ccc(OCCN2CCCCC2)cc1)c1ccc(OCCN2CCCCC2)cc1)c1ccc(Cl)cc1 | -76.1% (active) | -82.1% (active) | -94.9% (active) | -94.5% (active) | -84.7% (active) | -95.6% (active) | -81.4% (active) | -74.4% (active) | -68.2% (active)
Nc1ncnc2c1C(c1ccc(Br)cc1)c1sc3c(F)cccc3c1O2 (stereo not drawn) | 110% | 69.3% | 104% | 64.2% | 119% | 79.4% | 114% | 97.8% | 101%
CC1=C2[C@@H](CC1)[C@]1(C)O[C@@](C(C)C)(C[C@H]1OC(=O)[C@H](C)O)[C@H]2OC(=O)/C=C/c1ccccc1 | 80.6% | 66.1% | 45.7% | 0.932% (active) | 90.1% | 60.5% | -66.1% (active) | 85.8% | 62.8%
CC1(C)CC(=O)C2=C(C1)N(c1ccc(OC(F)(F)F)cc1)C(N)=C(C#N)C2c1ccc(Br)cc1F (stereo not drawn) | 88.6% | 82% | 58.7% | 70.3% | 119% | 50.3% | 31.4% | 85.6% | 63%
Nc1ncnc2c1c(-c1cccc(Cl)c1)nn2CC(=O)N1CCOCC1 | 106% | 104% | 100% | 80.7% | 97% | 91.8% | 118% | 102% | 110%
CCNCCNc1cc(C2CCCCC2)c(C#N)c2nc3ccccc3n12 | 23.2% | 36% | 12.8% | -41% (active) | 27.2% | 25.1% | -25.1% (active) | -28.6% (active) | -7.01% (active)
c1ccc2cc(C[n+]3ccn(CCCCCCCCCCn4cc[n+](Cc5ccc6ccccc6c5)c4)c3)ccc2c1 | -39.4% (active) | 13.7% | 4.24% (active) | 77.5% | 15.1% | 74.7% | 9.69% (active) | -4.14% (active) | -43.6% (active)
COc1cc2ncnc(Nc3ccc(F)c(Cl)c3)c2cc1OCC(=O)N1CCN(c2ccccc2)CC1 | 102% | 77.6% | 80.4% | 46.5% | 42.4% | 50.6% | 61.2% | 103% | 90.3%
NC(=O)c1cc(I)ccc1NC(=O)/C=C/c1ccccc1 | -31.7% (active) | 36.1% | 31.5% | 28.1% | 60.8% | 25.6% | -14.9% (active) | 11.9% | 4.56% (active)
CCCCCCCCCc1ccc(OCCOCCOCCOCCOCCOCCOCCOCCOCCO)cc1 | 7.03% (active) | 15.5% | 13% | 12.8% | 23.1% | 13.6% | -5.27% (active) | -22.2% (active) | -17.6% (active)
c1ccc(Cn2cc3c(c2)-c2oncc2CC3)cc1 | 53.9% | 41.4% | 47.8% | 41.6% | 77.1% | 47% | 44.6% | 6.94% (active) | 53.6%
COc1ccc2[nH]c(C(=O)N3CCN(C(=O)OCc4ccc5c(Cl)cc(Cl)c(O)c5n4)CC3)cc2c1 | -77.2% (active) | -76.6% (active) | -83.8% (active) | -100% (active) | -99.2% (active) | -95.6% (active) | -13.8% (active) | -9.25% (active) | -6.74% (active)
COc1ccc(-c2nn(-c3cccc(Cl)c3)cc2-c2cc(-c3ccc(Br)cc3)nc(N)n2)cc1 | 99.7% | 92.3% | 92.7% | 76% | 104% | 77.3% | 81.6% | 92.7% | 88.3%
Cc1cn(-c2cc(NC(=O)c3cncc(C#Cc4cnc(N)c5ncccc45)c3)cc(C(F)(F)F)c2)cn1 | 6.39% (active) | 85.1% | 58.3% | 25.4% | 90.3% | 92% | 60.7% | 32.5% | 34.7%
COc1cccc(CNc2ccc3ncnc(Nc4ccc(F)c(Cl)c4)c3c2)c1 | 94.9% | 26% | 52.8% | 32.5% | 29.8% | 34.6% | 45.1% | 75.1% | 69.9%
CCOC(=O)c1c(NC(=O)c2ccc(Cl)cc2)sc2c(CN(C)C)c(O)ccc12 | 101% | 93.8% | 83.6% | 67.5% | 108% | 67.2% | 76.3% | 62.6% | 59.5%
C=CCSc1nnc(NC(=O)CCl)s1 | 103% | 100% | 95.2% | 95.5% | 108% | 93.3% | 90.3% | 77.2% | 90.7%
CC(C)c1ccc(C(=O)Nc2sc3c(c2C(N)=O)CCC(=O)C3)cc1 | -21.5% (active) | 16.1% | 2.75% (active) | -97.1% (active) | -10.6% (active) | -43.9% (active) | 62.5% | 2.5% (active) | -8.16% (active)
COc1ccc(-c2nc3c(ncc4ccc(=O)[nH]c43)s2)cc1 | 106% | 63.8% | 78.2% | 72.1% | 73.8% | 67.6% | 42.3% | 72.6% | 31.8%

SMILES | growth [1] | growth [2] | growth [3] | growth [4] | growth [5] | growth [6] | growth [7] | growth [8] | growth [9]
CCc1ncnc2c1ccn2C(C)c1ccc(OC)c(F)c1 (stereo not drawn) | 34.3% | 51.9% | 67% | 60.1% | 58.8% | 40.5% | 46.3% | 42.4% | 32.7%
COC(=O)c1c2c(c(C)[n+]([O-])c1C)C(=O)C(NCc1cccc(OC)c1)=CC2=O | 64.3% | 57.2% | 2.9% (active) | 76.8% | 104% | 55.7% | 108% | 16.3% | 3.8% (active)
C#CCOc1cccc(Nc2ncnc3ccc(NC(=O)C=C)cc23)c1 | 55% | 32% | 29.7% | 9.91% (active) | -8.81% (active) | 10.2% | 33.5% | 25.1% | 59.8%
OB1OCc2cc(/C=C/c3cccc(C(F)(F)F)c3)ccc21 | 60.2% | 26.5% | 15.2% | -28.6% (active) | -19.3% (active) | -46% (active) | 6.25% (active) | 7.57% (active) | -3.42% (active)
COc1cc(C2c3cc(OC(C)=O)c(OC)cc3CC3C(=O)OCC32)ccc1OC(C)=O (stereo not drawn) | 132% | 111% | 93.2% | 78.2% | 122% | 97.1% | 180% | 92.4% | 112%
CSc1nnc(-c2cc3c([nH]c4ccccc43)c(-c3cccc(O)c3)n2)n1-c1ccccc1 | 12.9% | 45.8% | 43.7% | 39.7% | 62.2% | 44.6% | 25.5% | 21.8% | 26.6%
CCCCCCCC[C@@H]1N[C@@H](C(=O)OC)Cc2c1[nH]c1ccccc21 | 109% | 92% | 97.4% | 73.9% | 101% | 78.8% | 88.7% | 92.3% | 93%
Cc1ccccc1/C=C/C(=O)c1cccc(OCCCOc2cccc(C(=O)/C=C/c3ccccc3C)c2)c1 | 102% [3 µM] | 95.1% [3 µM] | 91.8% [3 µM] | 82.8% [3 µM] | 108% [3 µM] | 77.5% [3 µM] | 104% [3 µM] | 96.2% [3 µM] | 90% [3 µM]
CCOC(=O)C1=C(C)NC(=O)NC1c1c(Cl)n(CCCl)c2ccccc12 (stereo not drawn) | 106% | 97.8% | 101% | 68.5% | 34.1% | 86.6% | 95.3% | -54.5% (active) | 103%
O=C1Nc2ccccc2/C1=C/c1nc2ccccc2c(=O)[nH]1 | 103% | 80.6% | 89.5% | 64.4% | 181% | 84.2% | 102% | 55.8% | 86%
CC(=O)n1nc(C(=O)OC(C)(C)c2ccccc2)c2ccccc21 | 105% | 100% | 86.9% | 93.2% | 101% | 84.5% | 96.8% | 83.1% | 96.9%
COC(=O)/C=C1/SC(=Nc2ccc(C(F)(F)F)cc2)N(CCc2c[nH]c3ccc(O)cc23)C1=O | -33.5% (active) | 41.1% | -69% (active) | -18.5% (active) | 11.7% | 31.4% | -1.57% (active) | -9.32% (active) | -36.2% (active)
N#CSc1c[nH]c2cccc(/C=C/C(=O)/C=C(/C=C/c3cccc4[nH]cc(SC#N)c34)OB(F)F)c12 | -65% (active) | -10.4% (active) | -21.8% (active) | -76% (active) | -51.7% (active) | -12.5% (active) | 28.2% | -10.9% (active) | -14.4% (active)
COc1c(B(O)O)cccc1-c1cc(C)c2c(ccc3[nH]ncc32)n1 | 116% | 65.8% | 60.5% | 21.6% | 29.2% | -17.9% (active) | 8.91% (active) | 63.3% | 64.2%
Cc1ccc(C2=Nc3c(N)ncnc3NC(c3cccc(Nc4ccnc5cc(C(F)(F)F)ccc45)c3)C2)cc1 (stereo not drawn) | -11.1% (active) | 25.2% | 50% | 26.4% | 64.7% | 21% | 47.8% | 4.56% (active) | -2.37% (active)
Cn1ccc(=O)c(C(=O)Nc2nsc3ccc([N+](=O)[O-])cc23)c1 | 55.7% | 81.7% | 75.3% | 28.1% | 50% | 6.88% (active) | 31.9% | 82.7% | 83.4%
N#CC1=C(N)Oc2c(c(=O)[nH]c3ccc(Cl)cc23)C12C(=O)c1ccccc1C2=O | 115% | 95.2% | 94.8% | 70.2% | 129% | 80.5% | 88% | 107% | 116%
Nc1n[nH]c2cccc(C#Cc3cccc(NC(=O)c4cc(F)cc(C(F)(F)F)c4)c3)c12 | 63.2% | 92.8% | 53.1% | 36.8% | 111% | 104% | 57.1% | 43% | 48.1%
